Here are results for 32 molecules from the supplement of paper PMC12632987.

For this test, the target named is T1, USP38, Q8NB14.
T1 chain: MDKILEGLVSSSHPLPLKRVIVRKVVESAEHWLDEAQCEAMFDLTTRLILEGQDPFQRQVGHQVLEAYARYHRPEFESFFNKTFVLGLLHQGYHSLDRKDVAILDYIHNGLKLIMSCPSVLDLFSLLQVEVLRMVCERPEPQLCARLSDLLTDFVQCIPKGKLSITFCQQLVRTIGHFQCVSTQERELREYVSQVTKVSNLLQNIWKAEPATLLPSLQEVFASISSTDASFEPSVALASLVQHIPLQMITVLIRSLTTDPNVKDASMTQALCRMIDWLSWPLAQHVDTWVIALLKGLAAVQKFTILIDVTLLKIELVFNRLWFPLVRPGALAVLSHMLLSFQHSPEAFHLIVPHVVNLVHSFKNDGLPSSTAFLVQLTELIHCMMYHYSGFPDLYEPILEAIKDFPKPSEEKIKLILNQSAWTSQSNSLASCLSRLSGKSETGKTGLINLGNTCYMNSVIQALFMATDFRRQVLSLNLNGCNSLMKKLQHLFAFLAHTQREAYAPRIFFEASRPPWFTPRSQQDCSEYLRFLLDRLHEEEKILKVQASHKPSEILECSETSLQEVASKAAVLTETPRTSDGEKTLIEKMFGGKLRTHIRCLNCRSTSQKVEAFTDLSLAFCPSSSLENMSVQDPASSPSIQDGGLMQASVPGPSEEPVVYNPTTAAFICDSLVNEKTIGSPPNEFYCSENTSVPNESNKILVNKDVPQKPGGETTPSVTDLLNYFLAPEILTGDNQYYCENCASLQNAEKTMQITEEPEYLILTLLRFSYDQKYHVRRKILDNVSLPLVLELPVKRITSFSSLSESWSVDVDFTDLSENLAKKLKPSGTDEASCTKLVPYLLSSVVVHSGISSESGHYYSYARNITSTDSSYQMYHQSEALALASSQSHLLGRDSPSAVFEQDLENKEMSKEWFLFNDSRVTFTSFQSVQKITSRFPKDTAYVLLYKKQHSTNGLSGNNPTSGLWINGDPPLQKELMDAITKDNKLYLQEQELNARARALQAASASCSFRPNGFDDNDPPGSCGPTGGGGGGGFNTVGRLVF
As to the kind of experiment: median log2 fold change of GCK-ALFA target abundance (FLAG IP / Myc IP barcode read proportion) (log2 ratio); each designed protein is fused to an ALFA-tag nanobody in HEK293 cells to bring the named protein to FLAG-tagged glucokinase (GCK); Myc marks an untargeted standard; higher = target protein stabilised (more abundant). Conditions: target protein: 3xFLAG-MCP-GCK-ALFA reporter; HEK293 landing pad (RPLP). The essentials: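 HEK293 landing-pad cells received a recombined binder library fused to the ALFA nanobody and were induced with 2 μg mL^−1 doxycycline, then transfected with a plasmid encoding a FLAG-tagged target and a Myc-tagged standard. Lysates were collected after 48 h for anti-FLAG and anti-Myc immunoprecipitation, and the circular RNA barcodes were reverse transcribed, amplified and sequenced. Target abundance for each binder is the median log2 ratio of FLAG to Myc barcode read proportions. Barcodes had to reach a proportion of at least 10^−7 in both replicates, each binder needed at least 3 barcodes per replicate, a pseudocount of 10^−6 was applied, and the two replicates were pooled.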

B1: usp_38_diff_out_14_2_86 (protein)
chain: AEEELKKKTEETKKKLKEGIELAKKIKEEVKKDPSKAEELRKKLFEKHDEIGDKVGELAKLIEEHKEIPALRKEAVKEVNELLTEYTKALLEALEELAKA
Turning to B1, the “median log2 fold change” value is -0.431.

B2: usp_38_diff_out_14_54_123 (protein)
chain: SEELEELLEEARRALEEARRALREAERLLREGGPLEEVREALDRAARAIGRLGEALRRARALATDPEVLKELERLEKEADELVDRYTELARRALEMEAER
As to B2, the “median log2 fold change” value worked out at 0.491.

B3: usp_38_diff_out_14_75_132 (protein)
chain: SEKEELEKRLEELEKRLEELEKEGKLTGRLVVELGGVLHVAREAIEAGKLETAKKLLEIAEQALEDPERAREILRENEDFIVDTYKELALEEIEKEEAER
For the molecule B3, the “median log2 fold change” value is -0.63.

B4: usp_38_diff_out_14_2_88 (protein)
chain: AEEELKKATEETLKKLEEGIKLAKELTKKVKEDPSQAEKAREELFKKHDEIGDAVGRLAKLIEEHKEIPALNKEAVEEVNKKLTEYTEETLKALELLAEA
For the molecule B4, the “median log2 fold change” value was -0.277.

B5: usp_38_diff_out_14_2_81 (protein)
chain: AEEELKAATEKTLAVLDDAIKAAKELTKEVKKDPSLAEKAREKLLEEWDKAGDAVGELEKLILENKEAKETNKEAREKVNKKLDELTKAFLEALETAAEA
For the molecule B5, the “median log2 fold change” value is -0.289.

B6: usp_38_diff_out_14_2_83 (protein)
chain: MEEEIKEKTKETLEEIEKAIKELKELEKEVKKDPSKKEEAYKKAFEKWDKAADKVGELEKLLRENKENPELNKKAKEEINEKLTKLTEEALKLLETIAEV
Consider B6, for which the “median log2 fold change” value is -0.316.

B7: usp_38_diff_out_14_2_90 (protein)
chain: GEEELKKKYEETKKTLEEAIKKAKELKEEVKKDPSKAEEARKRLFEEWDKAADKVGELEKLIRENPEHKELNKKIIEEVNKLITELTKAALEALEAIAEA
B7: the “median log2 fold change” value was -0.724.

B8: usp_38_diff_out_14_2_87 (protein)
chain: AEEELKKATKETLKKLEEHIKLAKELAERVKKDPSTAEQAREELFASWDEVGDKVGALAKLIEENKEIPELRKKAIEEVNKKLTEATEATLAALELLAEA
As for B8, the “median log2 fold change” value is -0.418.

B9: usp_38_diff_out_14_2_80 (protein)
chain: AEEKLKKATEETLKVLKEAIKKAKELKKEVEADPSLAEKAREELLKAWDKAGDAVGALNKLIEENKEAKETRKKATEEVNKAIDELTKEVLEALQTAAEA
In the case of B9, the “median log2 fold change” value was -0.879.

B10: usp_38_diff_out_14_75_134 (protein)
chain: SEKEELEERLAALEARLEALVAEGVISGRLEVELGAVLHTARLAIEAGRLEEARRLLDIAEEALADPARAREILRANEDFIVSTHLRLELERLAAEEAAR
In the case of B10, the “median log2 fold change” value amounted to 0.0715.

B11: usp_38_diff_out_14_54_126 (protein)
chain: SERLRRLLEEARRKLAEAERYLEEAEKALEEGAPLEEIERLLDEAARALGAAARALREAATLATDPESRAELEELRARADELTDRYTELAREAFLRRLEE
Consider B11, for which the “median log2 fold change” value amounted to 0.0528.

B12: usp_38_diff_out_14_2_98 (protein)
chain: AEEELKKATEETLKVLDEAIKKAKELKERVKKDPSLAEEAREELFKAWDKAADAVGELAKLMEEHRELRELNKKAVEEVNKKLTELTEELLEALELAAEA
Regarding B12, the “median log2 fold change” value is -0.576.

B13: usp_38_diff_out_14_2_92 (protein)
chain: GKEKLEEKFKETKEKLKEAIKKAKELKKEVKKDPSKAEEAREELFKAWDEAGDKVGELEKLLRENPEYKELNKKIKEEVNKLITELTEAALEALEEIAKA
With B13, the “median log2 fold change” value is -0.436.

B14: usp_38_diff_out_14_75_130 (protein)
chain: SMKEELEKRLEELEERLKELEEKGVLTGRTVVELGGVLYVARLAIEAGDLETAEKLLEIAEKALEDPENAKEILDENEDFIVSTHIELELRRIEEEEAAR
For the molecule B14, the “median log2 fold change” value was -0.097.

B15: usp_38_diff_out_14_2_85 (protein)
chain: AEEKIKKATEKTLKKLEEAIKLAKELKEEVKKDPSKAEKAREELFKKWDEVGDAVGELAKLLEENKEIPALNKEANEKVNEKLTELTKATLEALEELAEA
Turning to B15, the “median log2 fold change” value is -0.606.

B16: usp_38_diff_out_14_2_97 (protein)
chain: GKEELEKKFKETKKVLEEAIKKAKELKKEVEKDPSKAEEARKKLFEAWDKAADKVGELQKLLEENPEYKELNKKIIEEVNKLLTELTKAALEALELIAEA
For B16, the “median log2 fold change” value was -0.467.

B17: usp_38_diff_out_14_2_94 (protein)
chain: GEEELKKKYEETLKVLEEAIKEAKKIKEEVKKDPSIAEEKRKELFEKWDEAADKVGELQKLLEENPEHKELNKKIIEEVNKKITELTKAALEALEELAKA
For B17, the “median log2 fold change” value is 0.0575.

B18: usp_38_diff_out_14_2_95 (protein)
chain: GEEELKKAAKETKEVLKKAIEEAKELEKKVKEDPSQAEQARKELFKKWDEAGDAVGKLEKLLRENPEHKELNKKIIEEVNKLINELTKAALKALETLAEA
On to B18, for which the “median log2 fold change” value is -0.416.

B19: usp_38_diff_out_14_2_99 (protein)
chain: AKEELEKATKETLKVLKEAIKKAKELLKEVKKDPSKAEEATKKLFEEWDKAADAVGKLAKLIEEHKEERKLNKEAIEKVNKELTELTKVTLEALEEAAKA
On to B19, for which the “median log2 fold change” value was -0.478.

B20: usp_38_diff_out_14_75_136 (protein)
chain: SEREELRARLAAARARLDALVAAGVISGRLEVELGAVLHVAALAIEAGDLETARRLLDIVEAALADPARAREILRAAEDFIVDAYKRLELRRIEEEEEER
Regarding B20, the “median log2 fold change” value stood at 0.0109.

B21: usp_38_diff_out_14_75_129 (protein)
chain: SEREKLEERLEAAEARLAALVAAGVISGRTEVKLGAVLHVARLAIEQGDLETAEKLLEIVEKALADPANADKILDENEDFIVSTYKELALRELEEEEKKR
Regarding B21, the “median log2 fold change” value is 0.261.

B22: usp_38_diff_out_14_2_89 (protein)
chain: GEEELEKKTKETLEKLEELIELAKKIKEEVEKDPSKAEELRKELFKKWDEVGEKVGELAKLIEEHKELPELNKKAVKEVNEKLSEATKEILEALELLAEA
For the molecule B22, the “median log2 fold change” value is -0.37.

B23: usp_38_diff_out_14_54_128 (protein)
chain: DEEIERLLEEARKKLEELKKLKEELKKLVKAGASMEEIFAAYDKAADAAAAAGEAIRRLRKLSTDPEVKEEARKLEEEVNKLLDEVTELVTEALERAAER
For the molecule B23, the “median log2 fold change” value was -0.492.

B24: usp_38_diff_out_14_54_127 (protein)
chain: DEEIKRLLEEARKYLEEAKKALAELKELVAAGAAPEEVFAAYDKAADAIAKAGEAIRRLMRLSTDPEVRKEAREIQEEADKLVDEMTEAVTAAQEKAAEA
With B24, the “median log2 fold change” value was 0.232.

B25: usp_38_diff_out_14_75_133 (protein)
chain: SEREELEKRLEELRARLAALVAAGVISGRLEVELGAVLYTAELAIEAGKLEEAKKLLDIAEAALDDPANAKAILDANEDFIVSTYKELELERIEREEEEE
For the molecule B25, the “median log2 fold change” value was determined as 0.198.

B26: usp_38_diff_out_14_2_93 (protein)
chain: GEEELKKLFEETKKVLEEAIKRAEELTKEVKADPSQAEKARKELFKAWDEAGDKVGELQKKIEENKEHKELNKKIIKEVNELITKLTEAALAALEEIAAA
For the molecule B26, the “median log2 fold change” value is -0.0116.

B27: usp_38_diff_out_14_54_124 (protein)
chain: MEELERLLEEAERALREAEEALERAERLLEEGGPLEEIRRELDRAARAIGRLGEALRRARALATDPEVKKRLEELEKKADELVDRYNELARRALEMEAER
In the case of B27, the “median log2 fold change” value is 0.191.

B28: usp_38_diff_out_14_75_131 (protein)
chain: SEREELERRLEELRARLAALEAAGVITGRKVVKLGGALHVAELAIRAGRLEEARKILDIVEEALDDPERADEILDENEDFIVDTYKELALAEIEAEEAAR
Turning to B28, the “median log2 fold change” value stood at 0.103.

B29: usp_38_diff_out_14_2_84 (protein)
chain: MEEEIKKKTKETLKKIEEAIKRAKELKERVKKDPSLKEKAREELFKEWDEAADKVGELEKLLRENKENPELNKKAREEVNKKLTELTEVALETLELIAEV
For the molecule B29, the “median log2 fold change” value is -0.366.

B30: usp_38_diff_out_14_2_82 (protein)
chain: AVEKIKKATEETLKVLEEAIKKFKELKKEVEADPSKAEEARKEILKAWDKAGDAVGALNKLIEENPEAKEENKEATKKVNEALTKLTKEALEALQAAAEA
For the molecule B30, the “median log2 fold change” value is -0.116.

B31: usp_38_diff_out_14_75_135 (protein)
chain: SEREELERRLEELEERLARLVAEGVISGRTEVKLGAVLHVARLAIEEGRLEEARKLLEIVERALADPERADEILEENEDFIVSTYLELELRRLAEEEAKR
B31: the “median log2 fold change” value is -0.475.

B32: usp_38_diff_out_14_54_125 (protein)
chain: MEELEKLLKEAEKALKEAEKALAAAEALLEAGGPLAEIRALLDAAARAIGAAGEALRKARALATDPEVKKKLEELRKRADELVDRYNELARRALEREAAA
Take B32: the “median log2 fold change” value was -0.00832.
